Hits are enriched below; roughly 1.6% of the tested compounds scored in any of these assays.
NSD2 HMT inh – blocks human histone methyltransferase NSD2 | inhibition, % at 12.5 µM | AID 743445 | 310,000 tested, 0.54% active | O96028 | NSD2 peptide methylation, AlphaScreen, 120 min; in the data active = inhibition above about 50%
V-ATPase pH – alters yeast V-ATPase proton transport; S. cerevisiae, pHLuorin cytosolic pH fluorescence; response, % at 10 µM; 350,000 tested, 0.37% active; in the data active = response mostly above about 7.3%, no sharp cut-off; inactive = mostly below about 5.4%; also: actives read high
Rce1 inh – blocks yeast Ras-converting enzyme; Q03530; yeast membranes, quenched prenylated peptide cleavage fluorescence; calls only; 290,000 tested, 0.27% active;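 active = fall in fluorescence gain of 50% or more versus controls, with final raw signal at or below 3038400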;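 also: plate controls were neutral control wells for no effect and wells lacking membranes for full effect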
Efflux pump mplx – antifungal efflux pump inhibition, Nile Red retention. 330,000 tested, 0.44% active. inhibition, % at 10 µM. S. cerevisiae Candida pump triplex;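 active = plate passing quality check with inhibition over a set limit, or well fluorescence over plate mean plus 4 SD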;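 also: Nile Red retained in pooled yeast measured as flow cytometry median fluorescence; 0% = buffer negative control and 100% = Enniatin B positive control; higher means more Nile Red kept so more efflux inhibition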
NPR1 activator – GC-A (human) enzyme activation | P16066 | HEK293 GC-A cells, cGMP TR-FRET, EC30 ANP; 0% at EC30 ANP, 100% saturating ANP | activation, % at 10 µM | 370,000 tested, 0.14% active; in the data active = activation above about 40%
Target sequence (P16066 whole entry, looked up): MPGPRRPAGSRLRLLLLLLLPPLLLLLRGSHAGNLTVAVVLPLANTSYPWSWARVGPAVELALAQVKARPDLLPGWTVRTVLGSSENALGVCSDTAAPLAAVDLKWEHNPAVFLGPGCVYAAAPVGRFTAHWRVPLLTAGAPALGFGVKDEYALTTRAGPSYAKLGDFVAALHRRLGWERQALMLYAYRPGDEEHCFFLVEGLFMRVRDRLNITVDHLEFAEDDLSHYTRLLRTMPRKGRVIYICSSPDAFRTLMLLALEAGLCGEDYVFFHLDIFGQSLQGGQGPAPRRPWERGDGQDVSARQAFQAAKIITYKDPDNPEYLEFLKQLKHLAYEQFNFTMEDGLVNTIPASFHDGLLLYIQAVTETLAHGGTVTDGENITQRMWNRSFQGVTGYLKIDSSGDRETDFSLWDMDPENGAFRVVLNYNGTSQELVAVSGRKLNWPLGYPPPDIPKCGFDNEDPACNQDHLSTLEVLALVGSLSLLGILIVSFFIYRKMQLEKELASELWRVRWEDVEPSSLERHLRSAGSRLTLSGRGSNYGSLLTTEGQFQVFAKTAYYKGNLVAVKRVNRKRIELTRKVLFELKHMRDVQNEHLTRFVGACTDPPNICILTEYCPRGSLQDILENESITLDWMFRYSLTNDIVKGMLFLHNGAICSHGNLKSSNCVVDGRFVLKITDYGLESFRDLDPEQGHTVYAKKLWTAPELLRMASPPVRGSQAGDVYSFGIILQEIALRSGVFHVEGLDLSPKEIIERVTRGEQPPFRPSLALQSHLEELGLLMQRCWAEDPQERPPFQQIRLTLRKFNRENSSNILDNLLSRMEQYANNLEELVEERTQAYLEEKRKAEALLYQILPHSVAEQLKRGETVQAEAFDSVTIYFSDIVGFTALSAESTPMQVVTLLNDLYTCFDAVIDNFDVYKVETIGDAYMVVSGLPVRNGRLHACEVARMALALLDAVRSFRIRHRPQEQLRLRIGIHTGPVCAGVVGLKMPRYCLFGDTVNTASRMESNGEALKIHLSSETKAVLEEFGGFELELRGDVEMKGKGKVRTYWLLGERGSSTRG
GC-B act – GC-B (human) receptor activation; P20594; HEK293-GC-B cells, CNP EC30, cGMP TR-FRET; 0% at EC30 CNP, 100% saturating CNP; activation, % at 10 µM; 370,000 tested, 0.11% active; AID 1920062;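 active = activation at 10 µM reaching about 35% in either raw or pattern-adjusted values, limit read from the data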
Cmpd fluor yeast – flagged as fluorescent in efflux inhibitor counter-screen; AID 588517; 1,700 tested, 4% active; S. cerevisiae AD/pABC3, compound fluorescence, flow cytometry; fluorescence ratio to DMSO, % at 10 µM; shares compounds with Efflux pump mplx;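 active = fluorescence ratio to DMSO above its plate's cutoff, the plate mean ratio plus 5 SD, cut at about 210% in these data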;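 also: unstained yeast with no Nile Red so the signal is compound autofluorescence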
Mdr1 pump inh – Candida Mdr1 efflux pump inhibition; shares compounds with Efflux pump mplx; S. cerevisiae AD/CaMDR1, Nile Red efflux, flow cytometry; inhibition, % at 10 µM; 1,700 tested, 1% active; AID 588518; in the data active = inhibition above about 26%;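 also: 0% = DMSO vehicle and 100% = reference inhibitor; higher means more Nile Red retained so more efflux inhibition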
CaCdr2 efflux inh – blocks the Candida albicans Cdr2 efflux pump in yeast. shares compounds with Efflux pump mplx. S. cerevisiae AD/CaCDR2, Nile Red retention, flow cytometry. Nile Red retention ratio vs DMSO, % at 10 µM. 1,700 tested, 4% active. AID 588520; in the data active = Nile Red retention ratio vs DMSO above about 190%;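 also: higher ratio means more blocking of Cdr2 efflux of the dye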
CaCdr1 efflux inh – blocks the Candida albicans Cdr1 efflux pump in yeast. shares compounds with Efflux pump mplx. S. cerevisiae AD/CaCDR1, Nile Red efflux, flow cytometry. inhibition, % at 10 µM. 1,700 tested, 1% active;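 active = inhibition above the screen-wide mean plus twice its standard deviation, cut at about 32% in these data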
An asterisk follows results filed as active; i = inactive; / = no result shown; + = active, no number.

SMILES	NSD2 HMT inh	V-ATPase pH	Rce1 inh	Efflux pump mplx	NPR1 activator	GC-B act	Cmpd fluor yeast	Mdr1 pump inh	CaCdr2 efflux inh	CaCdr1 efflux inh
COc1ccc(CCn2c(=N)c(C(=O)NCc3ccco3)cc3c(=O)n4ccccc4nc32)cc1	/	6	i	1.3*	9	5	104	0	100	0
OC1CN=C2CCCc3c2n(c2ccc(Cl)cc32)C1 (stereo not given)	-3	0	i	0	2	-5	/	/	/	/
N#C/C(=N\O)c1nc2ccccc2s1	-1	-5	/	0	-3	1	/	/	/	/
N#Cc1c(N)[nH]c(=S)c(C#N)c1-c1ccccc1	/	1	/	0	18	3	/	/	/	/
Cc1cc(C(=O)NC2CC(C)(C)Cc3c2cnn3-c2ccc(F)cc2)no1 (stereo not given)	1	1	/	0	-3	-1	103	0	101	0
CCOc1cc(C2C3=C(CCCC3=O)Nc3nc(C(=O)OC)nn32)ccc1OC (stereo not given)	-3	0	i	1.4*	1	3	103	0	99	0
CCc1ccc2[nH]c(O)c(N=Nc3nc(-c4ccccc4)cs3)c2c1	3	-5	i	0.9*	-5	5	105	0	91	0
C#CCOCCOCCOCCNc1nc(N2CCN(C(=O)[C@H](CCCCN)n3cc([C@@H](N)C(C)CC)nn3)CC2)nc(N2CCN(C(=O)[C@H](CCCCN)n3cc([C@@H](N)C(C)CC)nn3)CC2)n1 (stereo not given in full)	24	/	/	/	5	3	/	/	/	/
N#CCSc1nc2c(sc(=S)n2Cc2ccco2)c(=O)n1-c1ccc(F)cc1	-8	4	i	5.9*	-1	-5	111	0	116	0
O=C(O)CCN1C(=O)/C(=C\c2ccc(-c3nc4ccccc4s3)o2)SC1=S	/	-2	i	0.9*	/	/	114	8	+	56*
COc1ccc(CSCC(=O)N/N=C/c2ccc(OCC(=O)NCc3ccco3)cc2)cc1	2	-2	i	0	8	0	/	/	/	/
COc1ccc2ccccc2c1C=NNC(=O)c1cc(-c2ccc(C)cc2)n[nH]1	-3	/	/	/	0	0	/	/	/	/
Cc1ccccc1NS(=O)(=O)c1ccc(C(=O)NCC(c2ccccc2)N(C)C)cc1 (stereo not given)	0	2	+	0	-1	0	/	/	/	/
N#C/C(=C\c1ccco1)c1nc2ccccc2s1	/	1	i	0	1	-4	108	0	110	0
COc1cc(OC)c(NS(=O)(=O)c2ccc(Cl)c(C(=O)OC(C)C(=O)N3CCCC3)c2)cc1Cl (stereo not given)	1	-1	i	7.6*	5	3	101	0	91	0
Nc1nonc1-n1nnc(C(=O)N/N=C/c2ccoc2)c1CSc1ccc(Cl)cc1	-5	2	i	0	-1	-2	/	/	/	/
c1ccc(-c2ccc3c(c2)c2c4n3CCN=C4CCC2)cc1	1	3	i	0.3*	1	-14	103	0	106	0
C#CCNC(=O)C[C@H]1C[C@@]2(C(=O)OC)C(=C[C@H](COCc3ccccc3)O[C@@H]2C)N(CCCCCCCC)C1=O	/	/	/	/	0	-1	/	/	/	/
O=C(COC(=O)c1ccc(S(=O)(=O)N2CCCCC2)cc1)NCc1ccco1	7	-3	i	1.6*	-4	-1	103	0	103	0
CC[n+]1c(C)sc2c3ccsc3ccc21	1	3	i	0	8	7	/	/	/	/
OC(CNC1CCCCCC1)COc1cccc2ccccc12 (stereo not given)	19	1	i	0	-19	-8	/	/	/	/
CC(C)CCNc1nc(-c2ccco2)c2c(c1C#N)CCCC2	-4	-3	i	0	20	36*	/	/	/	/
Cc1ccc(OCCCN2C(=O)C(=O)c3cc(C)ccc32)cc1	1	5	i	0	-12	5	/	/	/	/
CC(=O)Nc1ccc(C(=O)OCC(=O)c2ccc(F)cc2)cc1	-1	6	i	32*	10	-2	97	0	106	0
CN(C)c1ccc(/C=N/NC(=O)c2nnn(-c3nonc3N)c2COc2ccc(F)cc2)cc1	0	0	i	0	4	1	91	0	114	0
SMILES	NSD2 HMT inh	V-ATPase pH	Rce1 inh	Efflux pump mplx	NPR1 activator	GC-B act	Cmpd fluor yeast	Mdr1 pump inh	CaCdr2 efflux inh	CaCdr1 efflux inh
Cn1ccc(C(=O)Nc2sc3c(c2C#N)CCC3)n1	4	3	i	0	-1	2	106	-1	97	0
COc1ccc(NC(=O)C(NC(=O)c2ccc(C)cc2)c2ccccc2)cc1 (stereo not given)	-1	1	i	0.3*	-2	4	100	0	112	0
CCCCN1C(=O)C(=O)c2cc(C)ccc21	11	/	/	/	/	/	/	/	/	/
O=C(NCC1CCCO1)c1ccc(Br)c(S(=O)(=O)N2CCOCC2)c1 (stereo not given)	-1	-8	/	24*	0	0	98	0	106	0
COc1cc2c(C#N)c(N3CCOCC3)nc(N)c2c(N)n1	25	0	i	0	15	6	/	/	/	/
O=c1oc2ccccc2c(N2CCCCC2)c1[N+](=O)[O-]	7	-2	i	1.2*	3	2	100	0	98	0
COc1ccc(C(=O)NC(=S)Nc2cccc3ncccc23)cc1[N+](=O)[O-]	0	-5	i	0	0	-4	/	/	/	/
CCCCCC[N+](C)(C)CCSSCC[N+](C)(C)CCCCCC	2	2	i	0	3	3	/	/	/	/
CCn1c(SCC(=O)N/N=C/C(C)=C/c2ccco2)nnc1-c1ccccc1	5	-6	i	0.8*	-1	-2	117	0	110	0
COc1cccc2sc(Nc3nnc(-c4ccc(F)cc4)o3)nc12	/	2	i	0	2	-1	/	/	/	/

Screening results: PubChem BioAssay, several laboratories
